Results published in PubChem BioAssay AID1159580 (chemical genetic matrix, 2015).
Values joined by “and” are separate entries in the source; they are usually repeats but may differ in a detail not shown here. Equal values may be shown once. Out of some 5,500 compounds screened, about 2,000 (36%) were called active. Roughly 18% stayed inconclusive and do not appear here. Cut-off read from the data, not from the text of the source: active = normalized growth mostly below about 0.91 (no sharp cut-off); inconclusive = no clear call, values can overlap the other calls; inactive = mostly above about 0.92. Some of the results follow.

Assay: chemical genetic growth profiling, strain panel (AID 1159580);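 note: tested at 20 µM; growth read once vehicle control cultures reached saturation at 30 °C; 1 = growth at the plate median or of vehicle wells; lower values mean less growth of the strain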
Conditions: S. cerevisiae deletion strains, growth OD

Measured: normalized growth

CC1=NCCc2c1[nH]c1cc(O)ccc21
inactive: locus YAL013W, strain DEP1, stronger effect = lower value 0.99 | locus YAL021C, strain ccr4, stronger effect = lower value 0.923 | locus YAL026C, strain drs2, stronger effect = lower value 0.987 | locus YAL030W, strain snc1, stronger effect = lower value 0.984 | locus YBL061C, strain skt5, stronger effect = lower value 0.995 | locus YBR009C, strain hhf1, stronger effect = lower value 0.97 | locus YBR021W, strain FUR4, stronger effect = lower value 0.989 | locus YBR023C, strain chs3, stronger effect = lower value 0.994 | locus YBR171W, strain sec66, stronger effect = lower value 0.993 | locus YBR229C, strain ROT2, stronger effect = lower value 0.955 | locus YBR231C, strain swc5, stronger effect = lower value 1.02 | locus YBR279W, strain paf1, stronger effect = lower value 0.995 | locus YCL011C, strain gbp2, stronger effect = lower value 0.963 | locus YCL016C, strain dcc1, stronger effect = lower value 0.967 | locus YCL029C, strain bik1, stronger effect = lower value 0.994 | locus YCL069W, strain vba3, stronger effect = lower value 0.976 | locus YCR088W, strain abp1, stronger effect = lower value 0.99 | locus YDL005C, strain med2, stronger effect = lower value 0.995 | locus YDL035C, strain GPR1, stronger effect = lower value 0.992 | locus YDL040C, strain nat1, stronger effect = lower value 0.993 | locus YDL074C, strain BRE1, stronger effect = lower value 0.997 | locus YDL101C, strain DUN1, stronger effect = lower value 0.978 | locus YDL134C, strain PPH21, stronger effect = lower value 0.988 | locus YDL185W, strain tfp1, stronger effect = lower value 0.993 | locus YDL192W, strain arf1, stronger effect = lower value 0.992 | locus YDR001C, strain nth1, stronger effect = lower value 0.971 | locus YDR069C, strain doa4, stronger effect = lower value 0.986 | locus YDR101C, strain arx1, stronger effect = lower value 0.997 | locus YDR137W, strain rgp1, stronger effect = lower value 0.98 | locus YDR150W, strain NUM1, stronger effect = lower value 0.972 | locus YDR159W, strain sac3, stronger effect = lower value 1.02 | locus YDR162C, strain NBP2, stronger effect = lower value 0.99 | locus YDR195W, strain ref2 0.953 | locus YDR297W, strain sur2, stronger effect = lower value 0.996 | locus YDR318W, strain mcm21, stronger effect = lower value 0.994 | locus YDR334W, strain swr1, stronger effect = lower value 0.97 | locus YDR335W, strain msn5, stronger effect = lower value 0.986 | locus YDR388W, stronger effect = lower value 1 | locus YDR392W, strain spt3, stronger effect = lower value 0.93 | locus YDR502C, strain sam2, stronger effect = lower value 0.984 | locus YEL003W, strain gim4, stronger effect = lower value 0.994 | locus YEL037C, strain rad23, stronger effect = lower value 0.978 | locus YEL061C, strain CIN8 (second series), stronger effect = lower value 0.985 | locus YEL061C, strain CIN8, stronger effect = lower value 0.988 | locus YER015W, strain faa2, stronger effect = lower value 0.975 | locus YER016W, strain bim1, stronger effect = lower value 0.993 | locus YER110C, stronger effect = lower value 0.974 | locus YER111C, strain swi4, stronger effect = lower value 0.995 | locus YER155C, strain BEM2 (second series), stronger effect = lower value 1.03 | locus YER155C, strain BEM2, stronger effect = lower value 1.01 | locus YER167W, strain BCK2, stronger effect = lower value 1 | locus YFR010W, strain ubp6, stronger effect = lower value 0.983 | locus YGL078C, strain dbp3, stronger effect = lower value 0.991 | locus YGL086W, strain mad1, stronger effect = lower value 0.987 | locus YGL167C, strain pmr1, stronger effect = lower value 0.976 | locus YGL173C, strain kem1, stronger effect = lower value 0.991 | locus YGL227W, strain vid30, stronger effect = lower value 0.99 | locus YGL240W, strain doc1, stronger effect = lower value 1 | locus YGL248W, strain PDE1, stronger effect = lower value 0.99 | locus YGL253W, strain hxk2, stronger effect = lower value 0.985 | locus YGR078C, strain PAC10, stronger effect = lower value 1.01 | locus YGR135W, strain pre9, stronger effect = lower value 0.992 | locus YGR229C, strain SMI1, stronger effect = lower value 1.01 | locus YGR252W, strain gcn5, stronger effect = lower value 0.932 | locus YHR013C, strain ard1, stronger effect = lower value 0.95 | locus YHR027C, strain rpn1, stronger effect = lower value 0.966 | locus YHR030C, strain SLT2, stronger effect = lower value 0.995 and 1.01 | locus YHR079C, strain IRE1 (second series), stronger effect = lower value 0.995 | locus YHR079C, strain IRE1, stronger effect = lower value 1.01 | locus YHR094C, strain hxt1, stronger effect = lower value 0.99 | locus YHR129C, strain ARP1, stronger effect = lower value 1 | locus YHR142W, strain chs7, stronger effect = lower value 0.968 | locus YHR200W, strain rpn10, stronger effect = lower value 0.991 | locus YIL066C, strain RNR3, stronger effect = lower value 0.975 | locus YIL073C, strain SPO22, stronger effect = lower value 0.992 | locus YIL125W, strain kgd1, stronger effect = lower value 0.988 | locus YIR030C, strain dcg1, stronger effect = lower value 0.985 | locus YJL092W, strain hpr5, stronger effect = lower value 0.965 | locus YJL095W, strain BCK1 (second series), stronger effect = lower value 0.983 | locus YJL095W, strain BCK1, stronger effect = lower value 1.05 and 1.01 | locus YJL115W, strain asf1, stronger effect = lower value 0.956 | locus YJL129C, strain trk1, stronger effect = lower value 1.01 | locus YJL134W, strain LCB3, stronger effect = lower value 0.986 | locus YJL154C, strain vps35, stronger effect = lower value 0.977 | locus YJL164C, strain tpk1, stronger effect = lower value 0.95 | locus YJL166W, strain qcr8, stronger effect = lower value 1.01 | locus YJL168C, strain set2, stronger effect = lower value 0.999 | locus YJL187C, strain SWE1 (second series), stronger effect = lower value 0.991 | locus YJL187C, strain SWE1, stronger effect = lower value 0.989 | locus YJR043C, strain POL32, stronger effect = lower value 1.01 | locus YJR066W, strain TOR1, stronger effect = lower value 0.934
